Screening results: PubChem BioAssay, National Center for Advancing Translational Sciences (NCATS)
IMPase Li cell = cell-permeable IMPase inhibitors with lithium potentiation; Potency, µM (top dose mostly 59.4 µM), for inactives: at the highest dose activity, negative = IMPase inhibition, most hits filed as inhibitors; AID 1457; hit rate 0.35% among 210,000; CHO-M1 cells, IP1 TR-FRET (IP-One), carbachol + lithium;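 also: IP1 builds up when IMPase is blocked and the TR-FRET signal falls; plate controls were basal vehicle for no effect and high inhibitor control for full effect; nearly all actives have a fitted effect of over 50% in size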
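CHO-M1, 2000 cells/well, 16–30 h culture; cpd + low Li+, 30 min 37C; lysis with d2-IP1/Eu-anti-IP1 Ab, 10 min RT; TR-FRET 665/620 ratio and 620 channel; AC50 via Hill.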
JMJD2E inh = JMJD2E (human) inhibition; hit rate 1.6% among 230,000; AID 2147; B2RXH2; Potency, µM (doses to about 57.1 µM), inactives show at the top dose activity change, negative = inhibition, most hits filed as inhibitors; JMJD2E catalytic domain, FDH-coupled NADH fluorescence (FDH is formaldehyde dehydrogenase);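 also: 0% = wells with enzyme and -100% = buffer wells without enzyme; nearly all actives have a fitted effect of over 50% in size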
Epigenetic derep = epigenetic control regulation, reporter derepression; Potency, µM (doses to about 53.9 µM), inactives show top-dose GFP activation, most hits filed as activators; hit rate 0.2% among 280,000; murine LDR cells, GFP reporter derepression, 30 h; AID 1865; also: % of control where 0% means no effect; nearly all actives have a fitted effect of over 60% in size
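Reporter derepression read as number of fluorescent GFP-positive objects, 20-120 um in size, counted by laser-scanning cytometer. Mouse LDR line with an epigenetically silenced CMV-GFP locus; compound incubation 30 h, 37 C.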
NPSR antagonist = blocks cAMP signaling of the human neuropeptide S receptor. AID 1461. hit rate 1% among 220,000. CHO-NPSR cells, cAMP TR-FRET, antagonist mode. Potency, µM (titrated, usually from 38.3 µM), for the others: top-dose activity change, negative = inhibition, actives largely listed as inhibitors. Q6W5P4; also: % is scaled to controls: 0 for no effect and ±100 for the full control effect; nearly all actives have a fitted effect of over 50% in size
Target sequence (Q6W5P4 whole entry, looked up): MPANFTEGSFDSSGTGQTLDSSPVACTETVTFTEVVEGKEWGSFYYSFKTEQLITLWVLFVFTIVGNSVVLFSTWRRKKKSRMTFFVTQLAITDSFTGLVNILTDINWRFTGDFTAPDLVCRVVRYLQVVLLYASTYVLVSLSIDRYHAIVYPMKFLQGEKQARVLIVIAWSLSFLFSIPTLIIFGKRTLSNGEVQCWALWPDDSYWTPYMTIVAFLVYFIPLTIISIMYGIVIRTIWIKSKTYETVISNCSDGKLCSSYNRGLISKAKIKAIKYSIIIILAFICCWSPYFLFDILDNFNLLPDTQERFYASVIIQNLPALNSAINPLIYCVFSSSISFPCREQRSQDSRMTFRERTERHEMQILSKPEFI
KAT2A inh = inhibitors of human GCN5L2 histone acetyltransferase; Q92830; GCN5L2 HAT assay, ThioGlo1 CoA-SH fluorescence; Potency, µM (doses to about 58.9 µM), inactives show at the top dose activity change, negative = inhibition, hits mostly inhibitors; hit rate 0.21% among 390,000; also: % is scaled to controls: 0 for no effect and ±100 for the full control effect
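GCN5L2 (20 nM) in 50mM HEPES pH 7.5, 0.1mM EDTA, 0.01% Tween-20 preincubated 15 min with compounds at room temperature. Reaction started with H3(1-25) 75uM, acetyl-CoA 70uM, ThioGlo1 50uM; CoA-thiol fluorescence (Ex340/Em540) read at 0 and 20 min.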
Sfp PPTase inh = inhibitors of Bacillus subtilis Sfp phosphopantetheinyl transferase; Biochemical Sfp PPTase activity, qHTS; AID 1490; Potency, µM, for inactives: largest response in the series, negative = inhibition, hits mostly inhibitors; hit rate 3.5% among 310,000; Q9F4F7;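 also: the enzyme is Sfp with the accession as filed and its product quenches rhodamine fluorescence; 0% = enzyme reaction without inhibitor and -100% = no enzyme wells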
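Step 1, compound plus 15 nM Sfp-PPTase, 15 min, room temperature. Step 2, add rhodamine-CoA (5 uM) and BHQ-2-YbbR (12.5 uM). Step 3, read 525/598 nm fluorescence at 0 and 30 min.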
Numbers without * were called inactive; ? = inconclusive; . = no result shown; ! = not confirmed by another sample; [ ] = dose if it differs, or a comment. In the library only some 3.6% were active in any assay of this set; here they are far more common. Unless noted, calls follow the shape of the dose curve; as a rule, active = well fitted curve in the direction sought with a large enough effect; inconclusive = small, poorly fitted or top-dose-only effect, or another doubt; inactive = no such curve, though single readings can be large; an effect the other way counts as inactive or inconclusive. Potency is read from the fitted curve at half-maximal effect.

SMILES | IMPase Li cell | JMJD2E inh | Epigenetic derep | NPSR antagonist | KAT2A inh | Sfp PPTase inh
CN(C)C(=S)SC(=S)N(C)C | 18% | . | ? | . | ? | 11µM*
Cc1ncc([N+](=O)[O-])n1CCN=[N+]=[N-] | -9% | . | . | . | . | .
O=c1cc(-c2ccc(O)c(O)c2)oc2cc(O)cc(O)c12 | 24% | 13µM* | 0% | -12% | -4% | ?
O=C1NC(=O)N(c2ccccc2)C(=O)/C1=C\c1ccc([N+](=O)[O-])o1 | . | ? | -2% | 11% | -7% | 18µM*
C[C@@H]1Cc2c(Cl)cc(C(=O)N[C@H](Cc3ccccc3)C(=O)O)c(O)c2C(=O)O1 | . | . | . | . | 30% | 6%
CC(C)=C[C@H]1[C@@H](C(=O)OCc2cc3c(cc2Cl)OCO3)C1(C)C | 10% | . | . | . | . | .
CCc1ccc(CCN2CCCCC2)nc1 | 1% | . | . | . | . | .
O=S(=O)(Cl)c1ccccc1 | 3% | . | . | . | . | .
S=P(C1CCCCC1)(C1CCCCC1)[C@H](c1cccnc1)N1CCCC1 | 5% | . | . | . | . | .
ClC=CCl | 32% | . | . | . | . | .
Cc1[nH]c(=O)n(C(C)(C)C)c(=O)c1Cl | . | . | . | . | -19% | 19%
Oc1cc(Cl)cc(Cl)c1 | 1% | . | . | . | . | .
NS(=O)(=O)c1ccc(-c2ccc(C=C3C(=O)NC(=O)NC3=O)o2)cc1 | . | . | . | . | -12% | 14µM*
c1ccc(OP(Oc2ccccc2)Oc2ccccc2)cc1 | -11% | . | . | . | . | .
CNCCc1c[nH]c2ccc(O)cc12 | 6% | 22µM* | 0% | ? | 0% | -1%
CCOC(=O)CNC(=O)CSP(=S)(OCC)OCC | 24%[38.3 µM] | 0% | 0% | -9%[46.1 µM] | ? | 79µM*
CN1CCC(c2c[nH]c3ccccc23)C1 (stereo unspecified) | . | 22µM* | 0% | 15% | -13% | -3%
O=c1c(C=Nc2cccnc2Cl)c(O)n(CCCCl)c(=O)n1C1CCCCC1 | 4% | 1% | 0% | 10µM* | -2% | -16%
COC(C)(C)C | 7% | . | . | . | . | .
O=C1NC(=O)C(=Cc2ccsc2)C(=O)N1 | -2% | -16% | -1% | -29% | 9% | ?
O=C(Cn1cc(C(=O)c2ccccc2F)c2ccccc21)NCc1ccco1 | 8.9µM* | -2% | 2% | ? | -17% | -5%
Oc1ccc(Cl)cc1CN1CCN(Cc2ccccc2)CC1 | 21%[38.3 µM] | 4% | -1% | -2%[46.1 µM] | -5% | -6%
COc1cc(/C=C2\C(=O)NC(=O)N(c3ccc(C)cc3)C2=O)cc(OC)c1O | 6% | ? | 0% | -31% | -9% | 35µM*
O=C1NC(=O)N(Cc2ccccc2Cl)C(=O)/C1=C/N1CCOCC1 | 17%[38.3 µM] | -7% | -1% | -8%[46.1 µM] | -2% | 10µM*
CCn1cc(C(=O)O)c(=O)c2cc3c(cc21)OCO3 | 7.9µM*! | -10% | 2% | 8% | ? | 10%
O=C(c1cn(Cc2ccccc2)c2ccccc12)C1CC1 | 2% | -1% | 1% | 10µM* | -10% | -8%
